Source: the supplement of paper PMC6555819

Test system: RARb homodimer (NR concentration 270 nM)
Experiment: PBM binding z-score (relative to random genomic background probes); higher = stronger binding; sequences stand for … in GC…GCGATTGACAGCGTAGAATGAAGG
Procedure, shortened: (§1)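 Ligand-free nuclear receptor dimers were bound for 1 h to custom Agilent 4×180K protein-binding microarrays. Detection used antibodies against each partner (one per run). Binding z-scores rest on regression-normalized fluorescence, with random background probes as the reference.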

Sequence	PBM binding z-score
CATACAGGGTCAGCTAGGCCAGAGTGGGGACGGC	3.76
CGTCCAAGGTCAAATGTCAGTGAAGAGATGACGG	4.41
ATATGTAGGTTACATCCGGCTCATTCAGGCTATG	0.467
CCTTACGGGTCAAGGTTAGAGCACGGGTGGTACG	3.19
AGAATGAGGTTATTCAGATCAGGGAATTGCGGTC	0.905
AGAACGAGGGCAATGAGATGATAGCACGGGTGGC	0.913
CATAGAGGGTCAGCTAGGCCAGAGTAGGGACGGC	3.06
CCTATTAGTTGACCATAAAGGCAACCGAAGCTCG	0.622
TGAATGAGGTTAAAGATCAGGCAACGTGGCGTCG	0.653
CGCCCAAGGTCAAGGTCAGTGAAAGAGACTCGAA	5.33
GCTAGCAGGTCATTTGGGTCACTCAATGACGGGC	3.52
ATCTCTAGGTAAAGATAGGTCAGTGAATGCAAAT	2.4
CCAGACAGGTGCAAGGTAACTCAGTCTGGTACGC	-0.106
AGTCAAAGTTCAGGACCAGGTAACGTAAAGCACG	3
GCAGACAGGTGAAACGCAGGTACCTCAGGGTGGC	-0.353
CATCCAGGGTCAGCTAGGCCAGAGTAGGGACGGC	3.29
TGAATGTGGTTAAAGATCAGGGAACGTGGCGTCG	-0.107
TCTAGTTGGTCACGGAGGCCACACACGACGGGTA	2.01
TTACCATGGTGAAAGGTCGTTGATGCACGCCTTG	2.03
TCTAATTGGTCAAAGGTCACACACTCGAAATGCG	4.96

Sequence	PBM binding z-score
GCGACTGGGGCATAGCAGGTTACCATAAGGTTGG	1.04
CCTAGCAGGCCAATCTTGGTCACTCAAGGCTTGA	0.0668
TCATATACGTAAACAGGTGAAAGTCCGTAAGTTA	0.865
CCTACTGGCCCATTCAGAGGTCATTGATCATATG	3.64
ATCTCTAGGTAACAAGTTCAGTTAAAGAGAGGAC	1.9
GCTAGCAGGCCCTTTGGGTCACTCAATGACGGGC	1.29
ACTAGCAGGCCAAGTTTGGGTCACTCAAACAAAG	2.42
ACAGACAGGTGATGAAGGAAACTCAGGCTATCAT	0.24
ATCTCTAGGTACCAAGTTCAGTGAAAGAGAGGAC	1.51
GCGACTGGGGCATCAGCAGGTCACCATAACTTAA	3.25
TCTATTAGTTGATTAGGGCTACCGAAACAGCGGA	-0.115
ACTAGTTGGTCAGCAGAGGTCACACACAATTCGG	5.13
ATTGAAAGGTCGAAGGTGAGTATACCCACCCGAA	2.54
TCTAGCAGGCCAGAGGGTCACGCAAGAGGTACGG	3.37
TCTAGTTGGTCAAAGGTCGCACACTCGAAATGCG	3.14
GCTGCTAGGTCAACTGATGGTCAGCTCAAGCTCG	3.67
CGCCAAAGTTCAACTAAGGTAACGTAAAGCACGC	4.29
TCAGACAGGTGAAGTTAACTCAGGTACGCAGTCG	0.596
ATATGTAGGTTAAGGGTCATACAGGTTGGTTCGC	4.12

Test system: RARg:RXRa (NR concentration 270 nM, RXRa partner concentration 90 nM)
Experiment: as above
Procedure, shortened: as §1

Sequence	PBM binding z-score
CATACAGGGTCAGCTAGGCCAGAGTGGGGACGGC	4.58
CGTCCAAGGTCAAATGTCAGTGAAGAGATGACGG	6.58
ATATGTAGGTTACATCCGGCTCATTCAGGCTATG	0.906
CCTTACGGGTCAAGGTTAGAGCACGGGTGGTACG	4.77
AGAATGAGGTTATTCAGATCAGGGAATTGCGGTC	1.51
AGAACGAGGGCAATGAGATGATAGCACGGGTGGC	0.982
CATAGAGGGTCAGCTAGGCCAGAGTAGGGACGGC	3.83
CCTATTAGTTGACCATAAAGGCAACCGAAGCTCG	0.557
TGAATGAGGTTAAAGATCAGGCAACGTGGCGTCG	2.44
CGCCCAAGGTCAAGGTCAGTGAAAGAGACTCGAA	6.54
GCTAGCAGGTCATTTGGGTCACTCAATGACGGGC	4.5
ATCTCTAGGTAAAGATAGGTCAGTGAATGCAAAT	1.84
CCAGACAGGTGCAAGGTAACTCAGTCTGGTACGC	-0.306
AGTCAAAGTTCAGGACCAGGTAACGTAAAGCACG	4.41
GCAGACAGGTGAAACGCAGGTACCTCAGGGTGGC	0.0657
CATCCAGGGTCAGCTAGGCCAGAGTAGGGACGGC	4.74
TGAATGTGGTTAAAGATCAGGGAACGTGGCGTCG	0.0115
TCTAGTTGGTCACGGAGGCCACACACGACGGGTA	1.65
TTACCATGGTGAAAGGTCGTTGATGCACGCCTTG	2.17
TCTAATTGGTCAAAGGTCACACACTCGAAATGCG	7.28

Sequence	PBM binding z-score
GCGACTGGGGCATAGCAGGTTACCATAAGGTTGG	0.402
CCTAGCAGGCCAATCTTGGTCACTCAAGGCTTGA	-0.196
TCATATACGTAAACAGGTGAAAGTCCGTAAGTTA	0.708
CCTACTGGCCCATTCAGAGGTCATTGATCATATG	2.97
ATCTCTAGGTAACAAGTTCAGTTAAAGAGAGGAC	1.37
GCTAGCAGGCCCTTTGGGTCACTCAATGACGGGC	0.49
ACTAGCAGGCCAAGTTTGGGTCACTCAAACAAAG	2.46
ACAGACAGGTGATGAAGGAAACTCAGGCTATCAT	0.168
ATCTCTAGGTACCAAGTTCAGTGAAAGAGAGGAC	0.686
GCGACTGGGGCATCAGCAGGTCACCATAACTTAA	3.79
TCTATTAGTTGATTAGGGCTACCGAAACAGCGGA	0.318
ACTAGTTGGTCAGCAGAGGTCACACACAATTCGG	5.03
ATTGAAAGGTCGAAGGTGAGTATACCCACCCGAA	4.17
TCTAGCAGGCCAGAGGGTCACGCAAGAGGTACGG	3.78
TCTAGTTGGTCAAAGGTCGCACACTCGAAATGCG	4.78
GCTGCTAGGTCAACTGATGGTCAGCTCAAGCTCG	5.5
CGCCAAAGTTCAACTAAGGTAACGTAAAGCACGC	5.87
TCAGACAGGTGAAGTTAACTCAGGTACGCAGTCG	0.588
ATATGTAGGTTAAGGGTCATACAGGTTGGTTCGC	5.01
